From the supplement of paper PMC10849652
The full data set covers some 7,900 targets. This sample favours those with a hit. About 0.6% of all pairs of compound and target were hits. Unmarked numbers belong to inactive results.

What was measured:
Test in all cases: log2 fold change, soluble protein after heating vs DMSO (PISA); higher = thermal stabilisation; K562 cells, 10 uM, 30 min; active = over 0.2 and 3.5 SD of the protein, either way, in both replicates (recomputed)
[1] = compound: C/C(=N\NC(=O)C1=CC(=CC=C1)S(=O)(=O)N2CCOCC2)/C3=C(C=CC(=C3)Cl)O
Outline: (§1)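 Aliquots of K562 cells (2×10^6 cells/mL) treated with 10 μM compound for 30 min were heated for 3 min over 48°C-58°C. After pooling and extraction in PBS with 0.5% NP-40 at 4°C, soluble protein from a 21,000xg, 90 min spin was quantified by TMTpro 16plex LC-MS/MS with channel sums equalised. Thermal stability is expressed against control samples, from duplicates, as a log2 fold change.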

[2] = compound: C1=CC(=C(C=C1Cl)C2=NC3=NC=CN=C3C(=N2)NC4=CC=NC=C4)F
Outline: as §1

[3] = compound: C1=CC2=C(C=CC(=C2)/C=C\3/C(=O)NC(=NCC4=CC=CS4)S3)N=C1
Outline: as §1

[4] = compound: C1=CC=C(C=C1)C2=NC(=C(N2)C3=CC=NC=C3)C4=CC(=C(C=C4)Cl)O
Outline: as §1

[5] = compound: C1=CC=C2C(=C1)C3=NNC4=CC=CC(=C43)C2=O
Outline: as §1

[6] = compound: C1CCN(C1)C(=O)NC2=CC=CC(=C2)NC3=NC=C(C(=N3)NCCC4=CN=CN4)Br
Outline: as §1

[7] = compound: C1CN(CCC1(CC2=CC=C(C=C2)Cl)N)C3=NC=NC4=C3C=CN4
Outline: as §1

[8] = compound: C1COCCN1CCN2C3=CC=CC=C3N=C2NC(=O)C4=CC(=CC=C4)[N+](=O)[O-] [IRAK-1-4 Inhibitor I]
Outline: as §1

[9] = compound: CC(=O)c1cnc2ccc(-c3cc(Cl)c(O)c(Cl)c3)nc2c1N[C@H]1CC[C@H](CN(C)C)CC1
Outline: as §1

[10] = compound: CC(C)(C)Cn1c(N)nc2ccc(-c3[nH]c(C(C)(C)C)nc3-c3ccc(F)cc3)nc21 [ralimetinib]
Outline: as §1

[11] = compound: CC(C)(O)CC(=O)NCCn1ccc2ncnc(Nc3ccc(Oc4cccc(C(F)(F)F)c4)c(Cl)c3)c21
Outline: as §1

[12] = compound: CC(C)C[C@@H](C=O)NC(=O)[C@H](CC(C)C)NC(=O)[C@H](CC(C)C)NC(=O)OCc1ccccc1
Outline: as §1

[13] = compound: CC(C)N(C[C@H]1O[C@@H](n2cnc3c(N)ncnc32)[C@H](O)[C@@H]1O)[C@H]1C[C@@H](CCc2nc3cc(C(C)(C)C)ccc3[nH]2)C1 [pinometostat]
Outline: as §1

[14] = compound: CC1=C(C2=C(C=C1)C(=O)C3=CC=CC=C3N2CCCN)C
Outline: as §1

[15] = compound: C1=CC2=NC=CN=C2C=C1/C=C/3\C(=O)NC(=O)S3
Outline: as §1

[16] = compound: C=CC(=O)N1CCC[C@@H](n2nc(-c3ccc(Oc4ccccc4)cc3)c3c(N)ncnc32)C1 [ibrutinib]
Outline: as §1

[17] = compound: C#Cc1cccc(Nc2ncnc3cc(OCCOC)c(OCCOC)cc23)c1 [erlotinib]
Outline: as §1

[18] = compound: C1=CC(=CC=C1C2=NC3=C(N2)C=C(C=C3)C(=O)N)OC4=CC=C(C=C4)Cl
Outline: as §1

[19] = compound: CC(C)C1=C2N=C(C=C(N2N=C1)NCC3=CC=CC=C3)NCCCCCCN
Outline: as §1

[20] = compound: CC1=C(C(CC(=O)N1)C2=CC=C(C=C2)C(F)(F)F)C(=O)NC3=C(C=C4C(=C3)C=NN4)F
Outline: as §1

UniProt Q8IXM2, sequence (Q8IXM2 whole entry, looked up): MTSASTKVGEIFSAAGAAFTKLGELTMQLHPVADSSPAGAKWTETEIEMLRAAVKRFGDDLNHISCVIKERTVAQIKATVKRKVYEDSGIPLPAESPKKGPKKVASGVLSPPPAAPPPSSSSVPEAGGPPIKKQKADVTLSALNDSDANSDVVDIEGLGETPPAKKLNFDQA
UniProt Q9UNA0, sequence (Q9UNA0 whole entry, looked up): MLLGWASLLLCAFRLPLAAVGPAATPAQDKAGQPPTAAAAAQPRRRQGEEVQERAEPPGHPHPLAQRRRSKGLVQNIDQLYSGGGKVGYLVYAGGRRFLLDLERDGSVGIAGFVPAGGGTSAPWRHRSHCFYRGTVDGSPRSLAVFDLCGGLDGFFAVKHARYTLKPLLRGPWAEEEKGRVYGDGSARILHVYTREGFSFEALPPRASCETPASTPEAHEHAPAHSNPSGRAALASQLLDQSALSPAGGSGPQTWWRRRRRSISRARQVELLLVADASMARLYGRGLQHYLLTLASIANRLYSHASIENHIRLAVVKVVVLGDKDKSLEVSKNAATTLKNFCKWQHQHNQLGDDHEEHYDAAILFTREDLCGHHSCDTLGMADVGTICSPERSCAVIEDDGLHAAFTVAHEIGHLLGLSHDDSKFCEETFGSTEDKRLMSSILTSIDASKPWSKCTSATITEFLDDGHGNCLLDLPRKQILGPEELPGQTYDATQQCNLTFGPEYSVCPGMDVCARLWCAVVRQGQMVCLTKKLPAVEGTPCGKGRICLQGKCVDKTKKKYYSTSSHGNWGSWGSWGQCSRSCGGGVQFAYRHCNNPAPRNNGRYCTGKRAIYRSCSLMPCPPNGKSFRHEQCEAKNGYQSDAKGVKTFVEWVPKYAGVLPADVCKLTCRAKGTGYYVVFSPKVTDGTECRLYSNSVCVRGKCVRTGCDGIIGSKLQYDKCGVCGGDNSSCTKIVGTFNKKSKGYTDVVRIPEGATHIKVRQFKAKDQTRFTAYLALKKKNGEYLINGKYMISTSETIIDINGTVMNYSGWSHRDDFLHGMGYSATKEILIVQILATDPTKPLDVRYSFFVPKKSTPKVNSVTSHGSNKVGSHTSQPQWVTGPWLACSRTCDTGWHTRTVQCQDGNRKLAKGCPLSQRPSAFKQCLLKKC
UniProt Q9NX38, sequence (Q9NX38 whole entry, looked up): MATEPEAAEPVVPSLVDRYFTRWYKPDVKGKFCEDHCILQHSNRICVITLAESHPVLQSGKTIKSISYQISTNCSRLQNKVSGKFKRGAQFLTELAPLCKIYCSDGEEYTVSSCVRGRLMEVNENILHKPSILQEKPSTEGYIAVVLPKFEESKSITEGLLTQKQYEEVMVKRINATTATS
UniProt P40617, sequence (P40617 whole entry, looked up): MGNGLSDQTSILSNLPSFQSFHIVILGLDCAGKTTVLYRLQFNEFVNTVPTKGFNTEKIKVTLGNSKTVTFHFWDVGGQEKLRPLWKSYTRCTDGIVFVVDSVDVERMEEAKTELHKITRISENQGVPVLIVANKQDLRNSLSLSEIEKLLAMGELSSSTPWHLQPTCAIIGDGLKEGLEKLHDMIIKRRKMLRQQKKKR
UniProt Q13825, sequence (Q13825 whole entry, looked up): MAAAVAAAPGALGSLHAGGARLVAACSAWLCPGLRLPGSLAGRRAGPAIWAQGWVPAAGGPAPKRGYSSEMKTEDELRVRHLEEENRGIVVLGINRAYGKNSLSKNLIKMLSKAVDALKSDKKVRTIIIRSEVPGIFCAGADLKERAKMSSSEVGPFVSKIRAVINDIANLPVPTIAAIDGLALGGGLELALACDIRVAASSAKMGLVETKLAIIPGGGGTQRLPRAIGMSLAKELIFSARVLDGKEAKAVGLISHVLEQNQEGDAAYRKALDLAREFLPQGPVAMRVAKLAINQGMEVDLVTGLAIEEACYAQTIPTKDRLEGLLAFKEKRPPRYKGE
UniProt Q9UKU0, sequence (Q9UKU0 whole entry, looked up): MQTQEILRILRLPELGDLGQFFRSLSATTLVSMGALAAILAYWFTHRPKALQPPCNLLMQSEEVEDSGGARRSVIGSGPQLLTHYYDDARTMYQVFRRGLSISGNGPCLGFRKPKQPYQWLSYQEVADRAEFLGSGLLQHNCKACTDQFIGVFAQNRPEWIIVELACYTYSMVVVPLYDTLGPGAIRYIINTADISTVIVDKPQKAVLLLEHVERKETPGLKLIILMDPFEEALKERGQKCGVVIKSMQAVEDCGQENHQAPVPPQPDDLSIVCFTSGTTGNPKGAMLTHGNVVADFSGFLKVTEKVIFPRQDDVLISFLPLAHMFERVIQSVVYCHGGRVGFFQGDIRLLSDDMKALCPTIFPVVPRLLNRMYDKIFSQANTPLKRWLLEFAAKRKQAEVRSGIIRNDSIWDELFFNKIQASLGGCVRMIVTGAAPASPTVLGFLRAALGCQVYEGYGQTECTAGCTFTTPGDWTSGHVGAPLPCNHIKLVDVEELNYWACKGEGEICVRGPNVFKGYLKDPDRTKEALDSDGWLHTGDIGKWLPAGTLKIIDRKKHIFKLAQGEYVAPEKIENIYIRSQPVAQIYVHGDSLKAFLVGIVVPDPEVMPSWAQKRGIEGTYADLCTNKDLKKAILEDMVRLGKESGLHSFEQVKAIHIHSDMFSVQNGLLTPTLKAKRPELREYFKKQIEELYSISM
UniProt Q15059, sequence (Q15059 whole entry, looked up): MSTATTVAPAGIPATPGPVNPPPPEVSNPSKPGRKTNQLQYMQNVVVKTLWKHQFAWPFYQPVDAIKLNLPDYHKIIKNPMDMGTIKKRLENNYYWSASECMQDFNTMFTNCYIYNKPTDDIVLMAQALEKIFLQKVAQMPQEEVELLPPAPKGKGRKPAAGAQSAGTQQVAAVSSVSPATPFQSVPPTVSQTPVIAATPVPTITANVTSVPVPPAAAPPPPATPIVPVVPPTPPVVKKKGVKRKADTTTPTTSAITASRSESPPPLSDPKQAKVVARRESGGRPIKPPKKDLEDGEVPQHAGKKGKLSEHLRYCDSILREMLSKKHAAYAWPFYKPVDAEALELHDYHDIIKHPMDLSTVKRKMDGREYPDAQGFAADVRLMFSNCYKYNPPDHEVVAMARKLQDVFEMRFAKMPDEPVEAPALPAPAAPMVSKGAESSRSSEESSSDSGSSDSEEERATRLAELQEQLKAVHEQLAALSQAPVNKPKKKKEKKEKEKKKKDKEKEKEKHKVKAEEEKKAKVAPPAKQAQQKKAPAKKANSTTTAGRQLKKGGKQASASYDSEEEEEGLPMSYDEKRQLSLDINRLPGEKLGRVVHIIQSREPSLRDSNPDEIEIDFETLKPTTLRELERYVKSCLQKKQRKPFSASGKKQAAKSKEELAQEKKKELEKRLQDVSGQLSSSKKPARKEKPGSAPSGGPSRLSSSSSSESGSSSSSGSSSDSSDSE
UniProt Q96BI3, sequence (Q96BI3 whole entry, looked up): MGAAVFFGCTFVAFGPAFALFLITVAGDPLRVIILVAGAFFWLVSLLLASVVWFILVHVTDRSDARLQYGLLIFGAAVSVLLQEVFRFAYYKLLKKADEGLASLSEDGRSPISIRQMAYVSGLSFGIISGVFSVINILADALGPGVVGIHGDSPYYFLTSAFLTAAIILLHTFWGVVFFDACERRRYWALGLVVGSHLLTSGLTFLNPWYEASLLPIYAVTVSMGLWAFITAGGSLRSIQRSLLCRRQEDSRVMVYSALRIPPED
UniProt P35612, sequence (P35612 whole entry, looked up): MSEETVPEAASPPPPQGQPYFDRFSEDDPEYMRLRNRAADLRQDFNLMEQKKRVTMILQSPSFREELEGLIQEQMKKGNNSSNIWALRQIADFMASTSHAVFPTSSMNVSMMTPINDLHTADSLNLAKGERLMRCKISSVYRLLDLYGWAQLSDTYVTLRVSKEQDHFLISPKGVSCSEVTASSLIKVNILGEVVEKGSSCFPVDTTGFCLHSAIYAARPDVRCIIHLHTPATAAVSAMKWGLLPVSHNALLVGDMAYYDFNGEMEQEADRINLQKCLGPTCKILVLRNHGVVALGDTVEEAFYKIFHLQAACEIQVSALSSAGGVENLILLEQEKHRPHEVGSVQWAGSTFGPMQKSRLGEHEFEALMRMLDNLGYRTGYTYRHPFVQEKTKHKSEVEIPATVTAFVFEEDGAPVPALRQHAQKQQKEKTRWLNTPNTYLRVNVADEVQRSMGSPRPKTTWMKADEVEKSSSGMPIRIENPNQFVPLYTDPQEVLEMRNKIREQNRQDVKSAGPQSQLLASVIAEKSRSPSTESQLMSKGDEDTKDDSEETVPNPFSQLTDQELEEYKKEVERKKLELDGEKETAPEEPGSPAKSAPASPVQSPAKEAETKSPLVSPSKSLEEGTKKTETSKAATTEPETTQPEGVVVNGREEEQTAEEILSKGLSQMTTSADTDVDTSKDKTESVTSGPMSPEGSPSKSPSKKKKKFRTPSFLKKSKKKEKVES
UniProt Q9UNK9, sequence (Q9UNK9 whole entry, looked up): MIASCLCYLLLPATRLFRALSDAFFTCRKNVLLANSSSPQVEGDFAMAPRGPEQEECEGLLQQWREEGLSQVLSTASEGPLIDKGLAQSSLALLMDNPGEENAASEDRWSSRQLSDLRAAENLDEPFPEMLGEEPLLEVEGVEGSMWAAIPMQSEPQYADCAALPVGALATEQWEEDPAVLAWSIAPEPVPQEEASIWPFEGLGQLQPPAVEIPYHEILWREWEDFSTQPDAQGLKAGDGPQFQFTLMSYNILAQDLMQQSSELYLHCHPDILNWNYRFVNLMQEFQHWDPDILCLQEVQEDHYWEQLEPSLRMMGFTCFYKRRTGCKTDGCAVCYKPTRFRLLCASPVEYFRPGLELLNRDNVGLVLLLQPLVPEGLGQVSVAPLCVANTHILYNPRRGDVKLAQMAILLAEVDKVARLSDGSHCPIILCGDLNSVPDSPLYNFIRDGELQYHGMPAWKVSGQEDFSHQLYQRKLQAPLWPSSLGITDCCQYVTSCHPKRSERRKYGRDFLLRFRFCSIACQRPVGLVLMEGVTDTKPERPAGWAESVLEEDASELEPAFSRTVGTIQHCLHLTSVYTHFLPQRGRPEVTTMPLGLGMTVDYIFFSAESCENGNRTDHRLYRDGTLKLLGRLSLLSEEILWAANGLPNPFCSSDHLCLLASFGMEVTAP

Target | log2 fold change [1] | log2 fold change [2] | log2 fold change [3] | log2 fold change [4] | log2 fold change [5] | log2 fold change [6] | log2 fold change [7] | log2 fold change [8] | log2 fold change [9] | log2 fold change [10] | log2 fold change [11] | log2 fold change [12] | log2 fold change [13] | log2 fold change [14] | log2 fold change [15] | log2 fold change [16] | log2 fold change [17] | log2 fold change [18] | log2 fold change [19] | log2 fold change [20]
ADD3 isoform 2 (UniProt Q9UEY8) | 0.171 | -0.049 | 0.057 | 0.009 | 0.047 | -0.016 | 0.034 | 0.008 | -0.433 | -0.015 | 0.005 | 0.009 | 0.108 | -0.063 | – | – | – | – | – | –
ATP6V0A1 (UniProt Q93050) | – | – | – | – | – | – | – | – | – | – | – | – | – | – | 0.187 | 0.047 | – | – | – | –
AP2S1 (UniProt M0QZ21) | – | – | – | – | – | -0.625 | 0.21 | – | – | – | – | – | – | 0.139 | – | – | – | – | – | –
BAIAP2 isoform 4 (UniProt Q9UQB8) | – | – | – | – | – | -0.16 | -0.048 | – | – | – | – | – | – | 0.053 | – | – | – | – | – | –
APOH (UniProt P02749) | -0.028 | – | -0.026 | -0.1 | -0.092 | 0.188 | 0.09 | 0.13 | 0.211 | -0.131 | – | 0.119 | -0.117 | -0.126 | 0.069 | 0.155 | -0.214 | 0.051 | -0.067 | 0.419
ABITRAM (UniProt Q9NX38) | 0.084 | 0.029 | 0.018 | -0.05 | 0.034 | -0.037 | 0.018 | 0.041 | -0.073 | -0.088 | -0.008 | 0.016 | -0.025 | 0.001 | 0.023 | 0.005 | – | – | – | 0.049
BRAF, A0A2R8Y8E0 | 0.15 | – | -0.248 | -0.987 (active) | -0.047 | -0.235 | -0.26 | 0.055 | 0.156 | 0.059 | – | 0.067 | -0.04 | 0.078 | – | – | 0.073 | 0.083 | -0.188 | 0.149
BRD2 isoform 2 (UniProt P25440) | – | – | -0.073 | – | 0.137 | -0.08 | -0.002 | 0.091 | -0.63 | – | – | – | 0.038 | -0.117 | 0.367 | -0.164 | -0.552 | 0.204 | 0.042 | –
ARL4A (UniProt P40617) | 0.009 | – | 0.35 | – | 0.047 | – | – | – | -0.295 | – | – | – | – | – | -0.053 | 0.143 | – | – | – | –
ARHGAP4 isoform 2 (UniProt P98171) | -0.338 | – | 0.121 | -0.016 | -0.061 | -0.117 | 0.015 | – | -0.051 | 0.161 | – | -0.005 | – | 0.062 | -0.209 | 0.026 | 0.042 | 0.033 | -0.067 | -0.179
ACSL6 isoform 1 (UniProt Q9UKU0) | – | 0.02 | – | -0.061 | – | -0.03 | 0.04 | – | – | -0.001 | 0.222 | 0.027 | – | 0.012 | -0.083 | 0.043 | -0.066 | 0.025 | -0.21 | -0.109
APH1A (UniProt Q96BI3) | -0.046 | – | 0.073 | – | -0.09 | -0.188 | 0.071 | 0.021 | -0.076 | – | – | – | -0.056 | -0.03 | 0.048 | 0.036 | 0 | 0.052 | -0.047 | 0.028
ATXN7L3 isoform 2 (UniProt Q14CW9) | -0.31 | – | 0.025 | -0.122 | -0.037 | – | – | 0.114 | 0.027 | 0.036 | – | -0.053 | 0.093 | – | 0.159 | 0.147 | 0.069 | 0.071 | 0.066 | 0.018
AARSD1 (UniProt Q9BTE6) | -0.415 | – | -0.063 | – | 0.197 | – | – | 0.264 | 0.107 | – | – | – | 0.041 | – | -0.117 | 0.135 | 0.131 | 0.054 | -0.13 | -0.045
BAP18 isoform 3 (UniProt Q8IXM2) | – | – | – | – | – | -0.039 | -0.015 | – | – | – | – | – | – | -0.183 | – | – | 0.02 | -0.146 | 0.074 | –
ANGEL1 (UniProt Q9UNK9) | – | – | – | -0.107 | – | -0.149 | 0.092 | -0.042 | – | 0.332 | – | 0.207 | -0.019 | 0.074 | 0.161 | 0.062 | – | – | – | –
BRD3 (UniProt Q15059) | -0.072 | – | -0.021 | 0.128 | 0.059 | -0.163 | -0.024 | 0.163 | -0.032 | -0.136 | – | -0.065 | 0.143 | 0.162 | 0.071 | 0.037 | -0.282 | 0.061 | 0.152 | 0.026
ADD1 isoform 4 (UniProt P35611) | – | 0.169 | – | – | – | – | – | -0.21 | – | – | -0.117 | – | 0.122 | – | -0.019 | 0.029 | – | – | – | –
AASDH (UniProt Q4L235) | – | 0.037 | – | 0.003 | – | -0.058 | 0.034 | 0.037 | – | -0.011 | -0.15 | -0.066 | 0.038 | -0.184 | 0.158 | -0.308 | 0.113 | 0.048 | -0.107 | -0.017
ARMC8 isoform 6 (UniProt Q8IUR7) | 0.081 | – | -0.075 | – | -0.067 | – | – | – | 0.038 | – | – | – | – | – | 0.078 | 0.016 | -0.145 | -0.168 | 0.053 | -0.024
ADAMTS5 (UniProt Q9UNA0) | -0.518 (active) | – | 0.171 | 0.072 | 0.043 | -0.06 | 0.113 | 0.064 | 0.036 | 0.141 | – | -0.009 | -0.03 | 0.025 | 0.012 | 0.127 | 0.186 | -0.124 | 0.088 | -0.015
ACTR3B (UniProt Q9P1U1) | – | – | – | -0.078 | – | -0.012 | 0.145 | -0.04 | – | -0.071 | – | 0.056 | -0.081 | -0.016 | – | – | -0.033 | 0.073 | 0.181 | -0.015
AUH (UniProt Q13825) | 0.042 | – | -0.122 | 0.039 | 0.065 | -0.028 | 0.059 | -0.237 | 0.036 | -0.003 | – | 0.026 | 0.28 | 0.032 | 0.112 | 0.031 | 0.155 | -0.035 | 0.084 | –
BDH2 (UniProt Q9BUT1) | 0.204 | – | -0.031 | 0.085 | 0.103 | – | – | -0.009 | -0.073 | -0.059 | – | 0.001 | 0.004 | – | -0.005 | 0.041 | -0.003 | 0.184 | 0.183 | –
ADD2 isoform 9 (UniProt P35612) | – | – | – | 0.203 | – | – | – | – | – | 0.145 | – | -0.103 | – | – | -0.025 | -0.098 | – | – | – | –
